Holding throughout (assay): DAPPL (digital affinity profiling via proximity ligation, sequencing); 10 mM Tris-HCl pH 7.5, 50 mM NaCl, 1 mM DTT, 4% glycerol, room temperature, 30 min; GST-TFs on glutathione beads, 16-mer random dsDNA library, 0.1% formaldehyde crosslink after washing; high values mean tight binding
One test has as its target T1, FEV (Homo sapiens, UniProt Q99581 1-238).
T1 sequence: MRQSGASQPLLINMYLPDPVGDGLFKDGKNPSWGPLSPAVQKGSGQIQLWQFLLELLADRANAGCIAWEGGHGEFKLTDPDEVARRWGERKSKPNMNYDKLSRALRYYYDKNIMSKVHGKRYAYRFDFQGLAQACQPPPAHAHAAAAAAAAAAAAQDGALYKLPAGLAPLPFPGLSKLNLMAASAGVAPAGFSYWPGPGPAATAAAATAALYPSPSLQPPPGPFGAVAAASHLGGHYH
The conditions noted are these: protein: recombinant; tags: N-terminal GST; dsDNA, one strand shown. Put shortly: (§1)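 Pools were built from human transcription factors expressed in yeast as GST fusions, captured on glutathione beads and DNA-barcoded, along with a tag-only sample. Incubation with 200 nmole of a 16-mer random double-stranded DNA library lasted 30 min at room temperature in Tris/NaCl/DTT/glycerol buffer, and was followed by washing, 0.1% formaldehyde crosslinking, proximity ligation, PCR amplification and Illumina NextSeq500 sequencing. Binding signal is the quotient of each hexamer's read frequency for a factor and its frequency for the tag-only sample.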

The target of the next test is ETV5 (Homo sapiens, UniProt P41161 1-510). The conditions noted are these: protein: recombinant; tags: N-terminal GST; dsDNA, one strand shown. Put shortly:
as §1

In another test the target is HSF1 (Homo sapiens, UniProt Q00613 1-529). The conditions noted are these: protein: recombinant; tags: N-terminal GST; chain copies: 3; dsDNA, one strand shown. Put shortly: as §1
The next test concerns the target T2, SPIC (Homo sapiens, UniProt Q8N5J4 1-248).
T2 sequence: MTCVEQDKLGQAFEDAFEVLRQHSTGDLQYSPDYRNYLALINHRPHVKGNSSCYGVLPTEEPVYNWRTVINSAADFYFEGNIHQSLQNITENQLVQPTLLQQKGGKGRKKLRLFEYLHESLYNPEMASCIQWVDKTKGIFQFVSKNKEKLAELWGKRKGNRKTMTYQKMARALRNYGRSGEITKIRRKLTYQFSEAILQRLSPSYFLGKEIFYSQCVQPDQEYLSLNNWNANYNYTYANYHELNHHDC
The conditions noted are these: protein: recombinant; tags: N-terminal GST; dsDNA, one strand shown. Put shortly: as §1

The next test addresses ELF4 (Homo sapiens, UniProt Q99607 1-663). As to conditions: protein: recombinant; tags: N-terminal GST; dsDNA, one strand shown. Put shortly:
as §1

The next test has as its target T3, ELK4 (Homo sapiens, UniProt P28324-2 1-405).
T3 sequence: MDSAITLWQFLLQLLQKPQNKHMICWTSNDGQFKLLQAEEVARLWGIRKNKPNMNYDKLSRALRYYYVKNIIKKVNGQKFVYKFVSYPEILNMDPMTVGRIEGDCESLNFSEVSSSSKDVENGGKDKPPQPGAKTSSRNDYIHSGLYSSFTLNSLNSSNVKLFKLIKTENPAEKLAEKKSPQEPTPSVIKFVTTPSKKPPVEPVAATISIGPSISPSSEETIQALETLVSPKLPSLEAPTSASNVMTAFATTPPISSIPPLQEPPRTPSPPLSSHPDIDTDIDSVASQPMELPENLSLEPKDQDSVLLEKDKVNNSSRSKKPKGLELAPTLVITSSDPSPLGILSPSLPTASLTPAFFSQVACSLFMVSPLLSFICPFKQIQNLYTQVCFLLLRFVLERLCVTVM
The conditions noted are these: protein: recombinant; tags: N-terminal GST; dsDNA, one strand shown. In outline: as §1

The target in a further test is T4, ETV2 (Homo sapiens, UniProt O00321 1-342).
T4 sequence: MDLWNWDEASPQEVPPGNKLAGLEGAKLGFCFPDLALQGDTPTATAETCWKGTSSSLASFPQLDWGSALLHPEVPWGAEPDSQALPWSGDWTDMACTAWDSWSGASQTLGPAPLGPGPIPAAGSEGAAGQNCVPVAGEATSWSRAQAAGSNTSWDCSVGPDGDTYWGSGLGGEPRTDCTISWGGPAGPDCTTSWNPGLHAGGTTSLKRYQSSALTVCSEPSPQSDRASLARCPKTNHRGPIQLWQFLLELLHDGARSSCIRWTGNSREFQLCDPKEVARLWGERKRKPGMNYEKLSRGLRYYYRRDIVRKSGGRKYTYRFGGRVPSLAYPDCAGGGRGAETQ
As to conditions: protein: recombinant; tags: N-terminal GST; dsDNA, one strand shown. Put shortly:
as §1

For the next test, the target named is T5, ELF3 (Homo sapiens, UniProt P78545 1-371).
T5 sequence: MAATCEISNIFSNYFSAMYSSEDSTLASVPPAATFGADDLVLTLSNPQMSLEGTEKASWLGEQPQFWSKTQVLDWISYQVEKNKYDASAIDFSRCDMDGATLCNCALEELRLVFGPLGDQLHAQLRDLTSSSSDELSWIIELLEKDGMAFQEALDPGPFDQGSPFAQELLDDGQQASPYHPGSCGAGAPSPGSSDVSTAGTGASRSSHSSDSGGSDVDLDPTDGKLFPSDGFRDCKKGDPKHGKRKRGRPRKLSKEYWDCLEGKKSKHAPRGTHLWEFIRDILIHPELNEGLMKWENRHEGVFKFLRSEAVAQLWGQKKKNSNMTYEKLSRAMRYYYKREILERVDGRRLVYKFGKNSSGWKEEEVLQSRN
As to conditions: protein: recombinant; tags: N-terminal GST; dsDNA, one strand shown. Put shortly:
as §1

For the next test, the target named is CRX (Homo sapiens, UniProt O43186 1-299). As to conditions: protein: recombinant; tags: N-terminal GST; dsDNA, one strand shown. In outline: as §1
In a further test the target is ETV1 (Homo sapiens, UniProt P50549 1-477). The conditions noted are these: protein: recombinant; tags: N-terminal GST; dsDNA, one strand shown. Put shortly:
as §1

Another test concerns the target T6, ERF (Homo sapiens, UniProt P50548 1-548).
T6 sequence: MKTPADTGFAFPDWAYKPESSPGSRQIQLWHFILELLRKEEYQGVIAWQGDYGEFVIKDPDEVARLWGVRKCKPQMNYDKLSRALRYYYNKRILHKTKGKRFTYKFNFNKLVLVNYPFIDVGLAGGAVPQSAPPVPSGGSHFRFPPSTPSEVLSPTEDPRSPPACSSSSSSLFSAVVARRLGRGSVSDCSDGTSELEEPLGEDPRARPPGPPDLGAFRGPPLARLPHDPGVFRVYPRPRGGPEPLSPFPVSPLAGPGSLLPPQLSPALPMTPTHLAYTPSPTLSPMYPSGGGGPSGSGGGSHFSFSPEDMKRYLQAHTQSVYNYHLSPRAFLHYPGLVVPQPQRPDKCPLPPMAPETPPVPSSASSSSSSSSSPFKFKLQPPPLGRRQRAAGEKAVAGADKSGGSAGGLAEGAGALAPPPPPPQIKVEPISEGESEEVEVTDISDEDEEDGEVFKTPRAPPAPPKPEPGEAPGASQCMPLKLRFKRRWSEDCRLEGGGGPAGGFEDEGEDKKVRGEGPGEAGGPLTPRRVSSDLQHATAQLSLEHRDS
As to conditions: protein: recombinant; tags: N-terminal GST; dsDNA, one strand shown. Put shortly:
as §1

The target of a further test is T7, ETV3L (Homo sapiens, UniProt Q6ZN32 1-361).
T7 sequence: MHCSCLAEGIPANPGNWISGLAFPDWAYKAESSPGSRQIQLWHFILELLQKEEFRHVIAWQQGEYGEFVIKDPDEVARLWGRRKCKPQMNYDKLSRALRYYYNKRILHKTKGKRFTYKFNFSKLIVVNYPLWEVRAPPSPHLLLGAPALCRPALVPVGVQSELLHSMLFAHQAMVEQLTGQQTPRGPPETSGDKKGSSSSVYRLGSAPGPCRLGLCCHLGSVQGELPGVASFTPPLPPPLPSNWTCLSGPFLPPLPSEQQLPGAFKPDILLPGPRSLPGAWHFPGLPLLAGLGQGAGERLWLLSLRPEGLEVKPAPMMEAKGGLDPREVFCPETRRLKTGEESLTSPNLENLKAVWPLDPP
As to conditions: protein: recombinant; tags: N-terminal GST; dsDNA, one strand shown. In outline: as §1

The target of a further test is T8, ETS2 (Homo sapiens, UniProt P15036 1-469).
T8 sequence: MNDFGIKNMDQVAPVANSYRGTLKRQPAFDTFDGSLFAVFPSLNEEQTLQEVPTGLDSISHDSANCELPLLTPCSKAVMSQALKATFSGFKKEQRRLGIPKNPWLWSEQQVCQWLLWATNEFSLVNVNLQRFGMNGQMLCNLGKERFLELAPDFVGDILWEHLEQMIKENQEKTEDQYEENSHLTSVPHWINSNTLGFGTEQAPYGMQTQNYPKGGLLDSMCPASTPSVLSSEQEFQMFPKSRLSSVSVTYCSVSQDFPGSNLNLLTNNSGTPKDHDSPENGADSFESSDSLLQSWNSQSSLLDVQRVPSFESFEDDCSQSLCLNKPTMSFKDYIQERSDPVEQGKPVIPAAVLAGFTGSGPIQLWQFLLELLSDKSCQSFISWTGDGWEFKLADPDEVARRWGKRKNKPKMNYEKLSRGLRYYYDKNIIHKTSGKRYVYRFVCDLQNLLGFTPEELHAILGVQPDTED
The conditions noted are these: protein: recombinant; tags: N-terminal GST; dsDNA, one strand shown. Put shortly:
as §1

Another test has as its target T9, SPDEF (Homo sapiens, UniProt O95238 1-335).
T9 sequence: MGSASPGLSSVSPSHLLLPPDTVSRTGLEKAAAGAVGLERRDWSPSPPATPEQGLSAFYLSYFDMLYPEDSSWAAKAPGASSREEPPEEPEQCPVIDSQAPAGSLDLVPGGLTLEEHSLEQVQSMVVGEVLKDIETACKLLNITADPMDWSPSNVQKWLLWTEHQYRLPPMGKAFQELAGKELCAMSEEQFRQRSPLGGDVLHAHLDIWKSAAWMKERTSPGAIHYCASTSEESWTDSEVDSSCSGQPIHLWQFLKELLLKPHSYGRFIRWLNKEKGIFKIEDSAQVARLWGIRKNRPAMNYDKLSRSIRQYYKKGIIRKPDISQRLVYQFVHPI
The conditions noted are these: protein: recombinant; tags: N-terminal GST; dsDNA, one strand shown. In outline: as §1

For another test, the target named is T10, ETV7 (Homo sapiens, UniProt Q9Y603 1-341).
T10 sequence: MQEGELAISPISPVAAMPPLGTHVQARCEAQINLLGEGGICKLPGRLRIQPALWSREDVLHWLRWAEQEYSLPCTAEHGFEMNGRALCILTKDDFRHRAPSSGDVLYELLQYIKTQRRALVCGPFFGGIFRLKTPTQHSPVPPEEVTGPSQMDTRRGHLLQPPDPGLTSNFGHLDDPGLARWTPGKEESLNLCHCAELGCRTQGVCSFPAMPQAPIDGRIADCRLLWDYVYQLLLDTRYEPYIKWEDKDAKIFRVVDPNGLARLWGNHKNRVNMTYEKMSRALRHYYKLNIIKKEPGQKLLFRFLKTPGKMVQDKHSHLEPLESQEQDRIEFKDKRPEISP
The conditions noted are these: protein: recombinant; tags: N-terminal GST; dsDNA, one strand shown. In outline:
as §1

The next test addresses T11, ELF5 (Homo sapiens, UniProt Q9UKW6-2 1-255).
T11 sequence: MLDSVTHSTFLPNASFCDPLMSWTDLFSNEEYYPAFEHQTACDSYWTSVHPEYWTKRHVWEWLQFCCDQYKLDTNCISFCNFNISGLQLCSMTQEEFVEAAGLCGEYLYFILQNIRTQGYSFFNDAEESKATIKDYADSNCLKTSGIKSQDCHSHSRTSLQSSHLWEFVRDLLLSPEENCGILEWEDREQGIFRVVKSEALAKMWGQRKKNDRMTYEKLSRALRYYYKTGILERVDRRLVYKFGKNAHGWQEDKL
The conditions noted are these: protein: recombinant; tags: N-terminal GST; dsDNA, one strand shown. Put shortly:
as §1

Another test addresses T12, ETV3 (Homo sapiens, UniProt P41162-2 1-143).
T12 sequence: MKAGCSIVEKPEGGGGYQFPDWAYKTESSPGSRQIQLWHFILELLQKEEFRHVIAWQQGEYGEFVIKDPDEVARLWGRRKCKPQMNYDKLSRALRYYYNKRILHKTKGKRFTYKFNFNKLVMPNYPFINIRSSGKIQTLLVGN
The conditions noted are these: protein: recombinant; tags: N-terminal GST; dsDNA, one strand shown. In outline: as §1

A further test has as its target ETV6 (Homo sapiens, UniProt P41212 1-452). The conditions noted are these: protein: recombinant; tags: N-terminal GST; dsDNA, one strand shown. In outline:
as §1

Chain of ETV5 (P41161 whole entry): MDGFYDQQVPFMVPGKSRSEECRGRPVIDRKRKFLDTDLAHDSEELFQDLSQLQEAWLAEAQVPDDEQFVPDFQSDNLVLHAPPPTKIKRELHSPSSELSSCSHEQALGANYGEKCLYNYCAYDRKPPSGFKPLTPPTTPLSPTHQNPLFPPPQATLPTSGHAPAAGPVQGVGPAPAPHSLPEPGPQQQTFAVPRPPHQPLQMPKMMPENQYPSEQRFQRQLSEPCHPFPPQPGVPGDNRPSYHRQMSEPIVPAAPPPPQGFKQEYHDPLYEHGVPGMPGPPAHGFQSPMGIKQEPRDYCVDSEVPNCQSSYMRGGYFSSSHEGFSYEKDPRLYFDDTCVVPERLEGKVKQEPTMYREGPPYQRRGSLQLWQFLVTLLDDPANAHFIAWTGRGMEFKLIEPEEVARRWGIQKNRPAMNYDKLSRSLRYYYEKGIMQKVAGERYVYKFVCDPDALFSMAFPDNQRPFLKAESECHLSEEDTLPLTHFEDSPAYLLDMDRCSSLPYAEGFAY
Chain of ETV6 (P41212 whole entry): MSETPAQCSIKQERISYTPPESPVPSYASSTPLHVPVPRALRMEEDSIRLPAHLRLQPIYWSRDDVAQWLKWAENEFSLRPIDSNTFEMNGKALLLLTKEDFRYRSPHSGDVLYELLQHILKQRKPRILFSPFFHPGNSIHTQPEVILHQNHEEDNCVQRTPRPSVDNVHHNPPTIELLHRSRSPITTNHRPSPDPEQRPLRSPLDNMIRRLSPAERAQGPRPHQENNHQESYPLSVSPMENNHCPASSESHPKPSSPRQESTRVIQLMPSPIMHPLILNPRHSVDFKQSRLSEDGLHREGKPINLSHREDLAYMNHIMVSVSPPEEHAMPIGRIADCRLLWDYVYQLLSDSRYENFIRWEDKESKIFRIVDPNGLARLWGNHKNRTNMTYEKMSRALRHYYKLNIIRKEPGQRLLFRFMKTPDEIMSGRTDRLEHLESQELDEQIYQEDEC
Chain of ELF4 (Q99607 whole entry): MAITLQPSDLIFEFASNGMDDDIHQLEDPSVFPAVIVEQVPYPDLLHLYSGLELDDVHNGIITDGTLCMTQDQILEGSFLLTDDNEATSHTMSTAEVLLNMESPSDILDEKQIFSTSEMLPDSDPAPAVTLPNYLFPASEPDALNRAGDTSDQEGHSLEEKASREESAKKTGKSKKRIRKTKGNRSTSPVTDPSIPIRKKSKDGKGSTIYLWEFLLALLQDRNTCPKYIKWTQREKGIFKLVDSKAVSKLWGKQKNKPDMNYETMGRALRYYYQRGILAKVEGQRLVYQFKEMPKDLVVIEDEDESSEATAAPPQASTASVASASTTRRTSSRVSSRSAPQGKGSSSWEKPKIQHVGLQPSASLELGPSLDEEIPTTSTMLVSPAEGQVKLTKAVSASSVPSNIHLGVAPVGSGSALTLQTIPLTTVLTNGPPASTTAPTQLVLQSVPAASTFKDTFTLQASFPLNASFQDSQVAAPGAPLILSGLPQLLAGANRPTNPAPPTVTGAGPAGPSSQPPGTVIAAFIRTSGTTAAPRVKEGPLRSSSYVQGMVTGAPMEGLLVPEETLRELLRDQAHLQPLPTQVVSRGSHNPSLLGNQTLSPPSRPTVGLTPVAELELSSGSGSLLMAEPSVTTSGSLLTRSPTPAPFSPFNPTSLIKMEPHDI
Chain of HSF1 (Q00613 whole entry): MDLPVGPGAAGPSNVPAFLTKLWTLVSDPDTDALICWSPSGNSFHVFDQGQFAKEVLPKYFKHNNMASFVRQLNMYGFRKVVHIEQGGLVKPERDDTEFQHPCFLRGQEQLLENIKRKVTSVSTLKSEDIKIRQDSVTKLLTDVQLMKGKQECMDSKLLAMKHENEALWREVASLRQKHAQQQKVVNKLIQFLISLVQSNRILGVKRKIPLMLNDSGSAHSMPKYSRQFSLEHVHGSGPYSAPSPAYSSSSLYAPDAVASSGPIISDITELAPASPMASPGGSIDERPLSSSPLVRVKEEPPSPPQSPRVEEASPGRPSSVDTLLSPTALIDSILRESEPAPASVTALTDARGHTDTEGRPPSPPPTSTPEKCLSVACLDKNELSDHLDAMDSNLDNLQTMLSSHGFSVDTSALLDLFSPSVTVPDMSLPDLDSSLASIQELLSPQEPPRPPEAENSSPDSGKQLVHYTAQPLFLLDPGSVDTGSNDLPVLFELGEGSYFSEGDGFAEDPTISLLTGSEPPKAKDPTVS
Chain of CRX (O43186 whole entry): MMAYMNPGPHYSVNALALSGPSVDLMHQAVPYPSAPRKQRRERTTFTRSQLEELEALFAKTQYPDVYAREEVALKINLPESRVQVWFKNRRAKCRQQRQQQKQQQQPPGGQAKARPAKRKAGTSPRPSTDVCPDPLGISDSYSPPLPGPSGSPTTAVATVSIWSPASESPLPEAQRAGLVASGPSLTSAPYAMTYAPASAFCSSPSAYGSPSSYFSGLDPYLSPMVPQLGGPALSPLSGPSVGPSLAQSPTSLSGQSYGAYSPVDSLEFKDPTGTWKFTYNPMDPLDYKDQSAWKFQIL
Chain of ETV1 (P50549 whole entry): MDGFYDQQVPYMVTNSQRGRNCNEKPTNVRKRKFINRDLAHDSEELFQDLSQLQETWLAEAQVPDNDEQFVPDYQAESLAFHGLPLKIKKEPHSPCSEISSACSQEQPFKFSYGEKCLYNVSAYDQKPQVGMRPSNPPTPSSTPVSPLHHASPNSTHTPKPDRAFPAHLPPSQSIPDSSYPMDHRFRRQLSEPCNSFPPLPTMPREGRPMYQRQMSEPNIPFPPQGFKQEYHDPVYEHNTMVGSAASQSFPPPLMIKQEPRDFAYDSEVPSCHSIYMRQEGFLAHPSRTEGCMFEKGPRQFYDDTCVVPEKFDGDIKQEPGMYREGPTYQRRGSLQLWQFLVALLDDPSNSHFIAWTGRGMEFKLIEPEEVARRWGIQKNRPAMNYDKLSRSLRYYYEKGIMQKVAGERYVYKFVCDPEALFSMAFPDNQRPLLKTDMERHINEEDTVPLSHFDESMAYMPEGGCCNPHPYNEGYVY

As for ATCGAT, the binding signal with FEV is 1.02 fold enrichment (6-mer frequency, TF over GST control); with ETV5, 1.17 fold enrichment (6-mer frequency, TF over GST control); with HSF1, 1.26 fold enrichment (6-mer frequency, TF over GST control); with SPIC, 1.2 fold enrichment (6-mer frequency, TF over GST control); in the test with ELF4, 1.17 fold enrichment (6-mer frequency, TF over GST control); with ELK4, 1.23 fold enrichment (6-mer frequency, TF over GST control). Besides, the binding signal with ETV2 is 1.08 fold enrichment (6-mer frequency, TF over GST control); with ELF3, 1.19 fold enrichment (6-mer frequency, TF over GST control); in the test with CRX it was 1.25 fold enrichment (6-mer frequency, TF over GST control); with ETV1, 1.07 fold enrichment (6-mer frequency, TF over GST control); in the test with ERF, 1.13 fold enrichment (6-mer frequency, TF over GST control); in the test with ETV3L, 1.17 fold enrichment (6-mer frequency, TF over GST control). For the same sequence, the binding signal with ETS2 is 1.1 fold enrichment (6-mer frequency, TF over GST control); with SPDEF, 1.09 fold enrichment (6-mer frequency, TF over GST control); with ETV7, 1.11 fold enrichment (6-mer frequency, TF over GST control); with ELF5, 1.09 fold enrichment (6-mer frequency, TF over GST control); with ETV3, 1.15 fold enrichment (6-mer frequency, TF over GST control); with ETV6, 1.11 fold enrichment (6-mer frequency, TF over GST control).

Source of the values: PMC7862700, “An all-to-all approach to the identification of sequence-specific readers for epigenetic DNA modifications on cytosine”.
